HT1080 IDH1KD tx: qHTS for induction of synthetic lethality in tumor cells producing 2HG: qHTS for the HT-1080-IDH1KD cell line | HT-1080 IDH1 knockdown viability, ATP luminescence, 48 h | Potency, µM (series often up to 46.1 µM), without a hit: top-dose activity, negative = toxicity, actives largely listed as cytotoxic | 2% of 360,000 active;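 also: 0% = DMSO wells and -100% = cell-free medium wells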
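% activity derives from luminescence (CellTiter-Glo), normalised to DMSO and no-cell wells. HT-1080-IDH1KD cells, 750/well, had 48 h compound exposure at 37 °C.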
KB-V1 cytotox: qHTS assay for MDR1-selective chemotherapeutics: Primary screen using the drug-selected MDR subline cells KB-V1 | AID 1347076, 2019 | 3.4% of 400,000 active | KB-V1 MDR cells viability, CellTiter-Glo, 72 h | Potency, µM (top dose mostly 46.1 µM), usual class: cytotoxic; also: nearly all actives have a fitted effect of over 60% in size
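Compound-treated KB-V1 multidrug-resistant cells, 72 h, 37 degrees C; viability by CellTiter-Glo. Fitted qHTS curves give the values.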
HT1080NT lethal: qHTS for induction of synthetic lethality in tumor cells producing 2HG: qHTS for the HT-1080-NT fibrosarcoma cell line; HT-1080-NT fibrosarcoma viability, CellTiter-Glo ATP luminescence, 48 h; Potency, µM (highest dose often 46.1 µM), for inactives: at the highest dose activity, negative = less viability, actives largely listed as cytotoxic; 1.6% of 360,000 active; AID 686970, 2013;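 also: NT is the 2HG producing partner of a matched IDH1 knockdown line; 0% = DMSO-treated cells and -100% = media-only wells without cells; nearly all actives have a fitted effect of over 55% in size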
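Viability of the 2HG-overproducing fibrosarcoma line after 48 hours of compound exposure at 37 degrees C was determined by luminescence with CellTiter-Glo, and concentration-effect curves were then fitted and categorized.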
KB-3-1 cytotox: qHTS assay for MDR1-selective chemotherapeutics: Primary screen using the parental adenocarcinoma cell KB-3-1 | KB-3-1 viability, CellTiter-Glo ATP luminescence, 72 h | Potency, µM (series often up to 46.1 µM), most hits filed as cytotoxic | 1.4% of 400,000 active | AID 1347075, 2019; also: nearly all actives have a fitted effect of over 60% in size
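KB-3-1 parental drug-naive adenocarcinoma cells in DMEM/10% FBS, incubated 72 h at 37 C with pin-transferred compounds across a concentration series. Viability by CellTiter-Glo luminescence; concentration-response curves fitted after normalization.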
* hit, by the source's call; i = inactive; ? = inconclusive; nt = not tested or not shown; [ ] = another dose, or the depositor's remark. Most compounds without a hit are left out; they make up all but 5.7% or so of the library. Calls follow the shape of the dose curve; as a rule, active = well fitted curve in the direction sought with a large enough effect; inconclusive = small, poorly fitted or top-dose-only effect, or another doubt; inactive = no such curve, though single readings can be large; an effect the other way counts as inactive or inconclusive. Unless noted, % is scaled to controls: 0 for no effect and ±100 for the full control effect; potency is read from the fitted curve at half-maximal effect.

SMILES	HT1080 IDH1KD tx	KB-V1 cytotox	HT1080NT lethal	KB-3-1 cytotox
Cc1ccc(OCC(=O)N2CCN(c3ccc([N+](=O)[O-])c(N4CCOCC4)c3)CC2)cc1	-5.7%	?	-8.3%	i
O=C(c1ccc(Cl)cc1)N1CCN(c2ccc([N+](=O)[O-])c(NCc3cccnc3)c2)CC1	-22.7%	20.6µM*	-26.3%	i
O=C(Nc1nc(-c2ccco2)c(-c2ccco2)s1)c1cnccn1	?	2.06µM*	-23.3%	i
CCOc1ccc2cc(C#N)c(SCC(=O)OCc3ccccc3)nc2c1	nt	i	nt	i
COc1ccc(C2CC(=O)Oc3cc4c(cc32)OCO4)cc1 (stereo unspecified)	14.7%	i	9.5%	i
COc1ccccc1N1CCN(CCC(=O)Nc2ccc3c(c2)OCO3)CC1	-12.2%	20.6µM*	-11.3%	i
C(=Nc1cnc2ccccc2c1)c1ccnc2ccccc12	nt	i	nt	i
CCN(CC)c1ccc(NC(=O)C2CCN(S(=O)(=O)c3cnc[nH]3)CC2)c(C)c1	nt	?	nt	i
CCCCCCc1cc2cc(-c3nnc(-c4ccccc4OC)o3)c(=O)oc2cc1O	?	16.4µM*	?	?
O=C(Nc1ccc(Cl)c(S(=O)(=O)N2CCCCC2)c1)c1ccncc1	-13.2%	?	?	i
Cc1cccc(Cn2c(SCc3ccc(C(=O)NCc4ccccc4)cc3)nc3cccnc32)c1	nt	i	nt	?
CN(C)C(CNC(=O)c1ccc(C(=O)c2ccccc2)cc1)c1ccccc1 (stereo unspecified)	-17.4%	i	-27.5%	i
COc1ccccc1CCNc1ncnc2nc[nH]c12	nt	i	nt	?
CCOc1cccc(CN2CCC(n3nccc3NC(=O)C3CCCC3)CC2)c1	-1.4%	16.4µM*	-3.2%	i
Clc1ccc(Sc2oc(/C=N/n3cnnc3)cc2Br)cc1	-5.6%	i	8.3%	i
NNC(=O)CSc1c(-c2ccccc2)c2cc(Cl)ccc2[nH]c1=O	-2.4%	i	-2.3%	i
Cc1ccccc1N(C)C1=N[S+](=O)([O-])c2ccccc21	nt	i	nt	i
CCc1ccc(S(=O)(=O)c2cn(Cc3ccccc3)c3cc(N4CCCC4)c(F)cc3c2=O)cc1	nt	i	nt	i
CCC(C(=O)N1CCN(c2ccccc2OC)CC1)c1ccccc1 (stereo unspecified)	?	20.6µM*	-27.6%	?
C/C=C/c1ccc(OCCCCN2CC(C)CC(C)C2)c(OC)c1 (stereo unspecified)	20.6µM*	?	23.1µM*	?
Nc1cccc(CCc2nc3cc4ccccc4cc3[nH]2)c1	10.3µM*	5.8µM*	?	5.17µM*
Oc1ccc(Br)cc1C1C=C(c2ccc3c(c2)OCO3)NC(c2ccc(Br)cc2)N1 (stereo unspecified)	nt	i	nt	i
O=C(Nc1cc(Cl)cc(Cl)c1)N[C@@H]1CC[C@@H](CCNS(=O)(=O)c2cccc(F)c2)O[C@@H]1CO	?	i	18.4µM*	?
Cc1cc(C)n(CCc2nc3c4ccccc4nc(N4CCN(c5ccccc5F)CC4)n3n2)n1	nt	?	nt	i
CCN(CCCNC(=O)c1nn(-c2ccc(OC)cc2)c(=O)c2c1c1ccccc1n2C)c1ccccc1	nt	i	nt	i
SMILES	HT1080 IDH1KD tx	KB-V1 cytotox	HT1080NT lethal	KB-3-1 cytotox
CCCCOc1ccc(-c2nnn(CC(=O)NCc3ccco3)n2)cc1	7.94µM*	4.11µM*	7.08µM*	?
Cc1[nH]c2ccccc2c1/C=N/Nc1nc2ccccc2[nH]1	18.4µM*	?	18.4µM*	i
COc1ccc(OC)c(-c2noc(CSc3nnc(Cc4ccccc4)n3-c3cccc(C)c3)n2)c1	nt	i	nt	i
Cc1ccc(-c2nn(-c3cc(N4CCNCC4)ccc3[N+](=O)[O-])c(=O)c3ccccc23)cc1	?	?	14.6µM*	?
O=C(CSc1nc(Nc2ccccc2)nc(N2CCOCC2)n1)Nc1ccccc1Cl	-4.4%	14.6µM*	-5.6%	i
CC(C)N(Cc1nccn1C)C(=O)c1cc(COc2ccc3ncccc3c2)on1	-26.2%	i	?	i
CC(=O)C1=CCC(c2cccc(Cl)c2)N(S(=O)(=O)c2ccc(C)cc2)C1 (stereo unspecified)	14.6µM*	i	?	i
O=C(Cc1ccc(F)cc1)c1ccc(O)cc1O	7.6%	i	-0.3%	i
O=[N+]([O-])c1ccc(COc2cccc(CNc3ccc(F)cc3)c2)cc1	-6.3%	20.6µM*	2.1%	i
CC(C)NC(=O)COC(=O)c1ccccc1OCC(=O)Nc1ccc(Br)cc1	-9.6%	nt	-24.0%	nt
COc1ccc(CCNC(=O)CSc2nc3ccccc3nc2Cc2ccc(Cl)cc2)cc1OC	nt	i	nt	i
CC(=O)N1CCN(c2ccc(NS(=O)(=O)c3ccc4c(c3)CC(=O)N4)cc2)CC1	nt	i	nt	?
Cc1ccc(-n2c(C)cc(C(=O)CSc3n[nH]c(N)n3)c2C)cc1	?	i	0.6%	20.6µM*
Cc1sc(NC(=O)c2ccccc2)c(C(c2ccc(Cl)cc2)N2CCN(CCO)CC2)c1C (stereo unspecified)	?	?	?	20.6µM*
O=C(Cn1c(=O)n(Cc2nc(-c3ccccc3)no2)c(=O)c2cc3c(cc21)OCO3)Nc1cccc(C(F)(F)F)c1	nt	i	nt	?
O=C(Nc1ncc2c(n1)-c1ccccc1CC2)c1ccc(Cl)cc1	?	9.2µM*	-13.2%	i

Compound activity as filed in PubChem BioAssay.
